High-throughput results: PubChem, National Center for Advancing Translational Sciences (NCATS)
In the library only some 7.3% were active in any assay of this set; here they are far more common.
Gal4-VP16 FLuc = VP16 counterscreen qHTS for inhibitors of ROR gamma transcriptional activity. Drosophila S2 Gal4-VP16 UAS-luciferase, luminescence, 20 h. Potency, µM (doses to about 53.6 µM), for inactives: at the top dose activity, negative = inhibition, hits mostly inhibitors. actives 3.5% (n = 310,000);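 also: Gal4-VP16 expression switched on by copper sulfate through the metallothionein promoter; nearly all actives have a fitted effect of over 50% in size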
Tau ThT inhib = qHTS for Inhibitors of Tau Fibril Formation, Thioflavin T Binding | Microtubule-associated protein tau (Homo sapiens), P10636 | recombinant tau K18 P301L, heparin-induced fibrillization, ThT fluorescence | Potency, µM (series often up to 57.4 µM), inactives show at the highest dose activity, negative = inhibition, actives largely listed as inhibitors | actives 2.1% (n = 270,000); also: nearly all actives have a fitted effect of over 55% in size
Target sequence (P10636 561-689 P618L limits assumed): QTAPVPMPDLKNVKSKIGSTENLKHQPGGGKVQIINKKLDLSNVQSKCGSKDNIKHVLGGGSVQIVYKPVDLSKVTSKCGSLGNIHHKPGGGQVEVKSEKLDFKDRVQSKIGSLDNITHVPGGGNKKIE
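Tau K18 P301L fragment (15 uM unlabeled plus 0.24 uM Alexa 594-labeled) in 100 mM sodium acetate pH 7 with compound, fibrillization induced by 20 uM heparin for 6 hr at 37 C. Thioflavin T (30 uM) added, fluorescence read after 1 hr (ex 450, em 510 nm).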
Tau fibril FP = qHTS for Inhibitors of Tau Fibril Formation, Fluorescence Polarization | Potency, µM (highest dose often 57.7 µM), for inactives: top-dose activity, negative = inhibition, most hits filed as inhibitors | actives 0.39% (n = 280,000) | AID 1468, 2008 | Microtubule-associated protein tau (Homo sapiens), P10636 | K18 P301L tau heparin fibrillization, Alexa594 FP, 6 h; also: nearly all actives have a fitted effect of over 55% in size
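Compound effects on tau fibrillization are measured by Alexa 594 fluorescence polarization (ex 555, em 632 nm). K18 P301L tau is used at 15 uM with 0.24 uM labeled tracer, and 20 uM heparin induces aggregation over 6 hr at 37 C.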
RORg inh = qHTS for inhibitors of ROR gamma transcriptional activity; Nuclear receptor ROR-gamma (Mus musculus), P51450; Drosophila S2 Gal4-RORgamma UAS-luciferase reporter, 20 h; Potency, µM (series often up to 53.6 µM), without a hit: at the highest dose activity change, negative = inhibition, hits mostly inhibitors; actives 5.4% (n = 310,000); AID 2551, 2010; also: nearly all actives have a fitted effect of over 60% in size
Target sequence (P51450 whole entry, looked up, the tested form may be a part): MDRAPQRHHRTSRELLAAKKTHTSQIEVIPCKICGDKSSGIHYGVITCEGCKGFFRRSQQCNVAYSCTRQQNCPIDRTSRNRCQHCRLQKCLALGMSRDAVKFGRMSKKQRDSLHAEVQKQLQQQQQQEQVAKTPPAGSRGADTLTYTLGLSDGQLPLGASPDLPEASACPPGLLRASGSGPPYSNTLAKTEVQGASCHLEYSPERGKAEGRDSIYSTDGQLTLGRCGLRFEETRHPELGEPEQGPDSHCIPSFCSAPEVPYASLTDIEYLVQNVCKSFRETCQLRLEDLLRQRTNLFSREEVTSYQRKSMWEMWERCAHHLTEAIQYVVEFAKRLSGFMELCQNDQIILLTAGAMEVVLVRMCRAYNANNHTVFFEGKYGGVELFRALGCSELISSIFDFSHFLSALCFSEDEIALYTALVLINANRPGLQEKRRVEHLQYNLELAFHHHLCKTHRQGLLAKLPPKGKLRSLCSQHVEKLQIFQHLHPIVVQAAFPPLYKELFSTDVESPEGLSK
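Drosophila S2 cells stably expressing Gal4-DBD/mouse RORγ fusion under metallothionein promoter plus UAS-luciferase; compound 1 h, then 700 uM CuSO4 induction for 20 h at ambient temperature; inhibition read as reduced luminescence.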
Tau fluor counter = Counterscreen qHTS for Inhibitors of Tau Fibril Formation, Fluorescence Polarization; tau K18 P301L (four-repeat tau fragment) Alexa594 fluorescence, heparin fibrillization; Potency, µM (doses to about 57.7 µM), inactives show at the highest dose activity change, negative = decrease; actives 0.93% (n = 280,000); AID 1463, 2008; also: nearly all actives have a fitted effect of over 55% in size
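Human K18 P301L tau (15 uM unlabeled plus 0.24 uM Alexa 594-labeled, final) in 100 mM sodium acetate pH 7 was mixed with compound and 20 uM heparin and incubated 6 hr at 37 C.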
* hit, by the source's call; [ ] = remark or other dose. Calls follow the shape of the dose curve; as a rule, active = well fitted curve in the direction sought with a large enough effect; inconclusive = small, poorly fitted or top-dose-only effect, or another doubt; inactive = no such curve, though single readings can be large; an effect the other way counts as inactive or inconclusive. % is scaled to controls: 0 for no effect and ±100 for the full control effect; potency is read from the fitted curve at half-maximal effect.

Results for CNNC(=S)NC1CC2CC1C1C=CCC21 (configuration not stated) ?
Gal4-VP16 FLuc: 10%; Tau ThT inhib: -14%; Tau fibril FP: 5%; RORg inh: inconclusive; Tau fluor counter: -11%

Results for C#CCOCCOCCOCCNc1nc(N2CCN(C(=O)[C@H](CCC(=O)O)n3cc(C(N)[C@H](C)CC)nn3)CC2)nc(N2CCN(C(=O)[C@H](CCC(=O)O)n3cc(C(N)[C@H](C)CC)nn3)CC2)n1 (some centres not stated) ?
Gal4-VP16 FLuc: -4%; Tau ThT inhib: inconclusive; Tau fibril FP: 6%; RORg inh: -26%; Tau fluor counter: 5%

How did CCOc1ccc(N2C(=O)CC(SCc3nc4ccccc4[nH]3)C2=O)cc1 (configuration not stated) do in these assays?
Gal4-VP16 FLuc: inconclusive; Tau ThT inhib: inconclusive; Tau fibril FP: -3%; RORg inh: 11µM*; Tau fluor counter: -5%

How did C/C(=C\C(=O)c1ccc(Cl)cc1Cl)N(C)C do in these assays?
Gal4-VP16 FLuc: inconclusive; Tau ThT inhib: inconclusive; Tau fibril FP: -1%; RORg inh: 16µM*; Tau fluor counter: -10%

What do the screens show for `O=C(O)Cn1cc(/C=N/NC(=O)c2cc3cc(Br)ccc3o2)c2ccccc21`?
Gal4-VP16 FLuc: -8%; Tau fibril FP: 5%; RORg inh: -4%; Tau fluor counter: -29%

What do the screens show for `Cc1ccc(NC(=O)CCc2c(C)nc3ncnn3c2C)cc1Cl`?
Tau ThT inhib: 3%; Tau fibril FP: -10%; Tau fluor counter: -6%

How did Cc1ccc(CNS(=O)(=O)c2ccc3[nH]c4c(c3c2)CCCC4)cc1 do in these assays?
Tau ThT inhib: 1%; Tau fibril FP: inconclusive; Tau fluor counter: inconclusive

What do the screens show for `O=C(c1nnsc1S(=O)(=O)c1ccc(Cl)cc1)N1CCOCC1`?
Gal4-VP16 FLuc: 10µM*; Tau ThT inhib: inconclusive; Tau fibril FP: -8%; RORg inh: 2.8µM*; Tau fluor counter: 2%

How did COc1cc(OC)c2c(c1C(CCN1CCCC(C)C1)c1ccc(N(C)C)cc1)OC(=O)CC2c1ccc(N(C)C)cc1 (configuration not stated) do in these assays?
Gal4-VP16 FLuc: -11%; RORg inh: -3%

How did O=[N+]([O-])c1ccc(/C=N/N=C/c2ccc([N+](=O)[O-])o2)o1 do in these assays?
Gal4-VP16 FLuc: 4.5µM*; Tau ThT inhib: 13µM*; Tau fibril FP: inconclusive; RORg inh: 1.1µM*; Tau fluor counter: inconclusive

What do the screens show for `CN1CCN(c2ccc(NC(=O)c3ccc(Oc4ccccc4)cc3)cc2)CC1`?
Gal4-VP16 FLuc: 3%; RORg inh: -38%

What do the screens show for `CCN(CC(=O)NC1CCS(=O)(=O)C1)Cc1nc2c(Br)cc(Br)cc2c(=O)[nH]1` (configuration not stated)?
Gal4-VP16 FLuc: -16%; Tau ThT inhib: -8%; Tau fibril FP: -3%; RORg inh: -36%; Tau fluor counter: -10%

What do the screens show for `CN1CCN(C(=S)NC(=O)/C=C/c2ccccc2)CC1`?
Gal4-VP16 FLuc: inconclusive; Tau ThT inhib: -1%; Tau fibril FP: 3%; RORg inh: 11µM*; Tau fluor counter: -2%

How did CCCCn1c(SCC(=O)NCc2ccco2)nc2ccc(N3CCOCC3)cc2c1=O do in these assays?
Gal4-VP16 FLuc: 18µM*; Tau ThT inhib: -7%; Tau fibril FP: -4%; RORg inh: 6.3µM*; Tau fluor counter: -2%

Results for O=C(N/N=C/C1CC2C=CC1C2)c1ccccc1O (configuration not stated) ?
Gal4-VP16 FLuc: inconclusive; Tau ThT inhib: -3%; Tau fibril FP: 5%; RORg inh: 4.5µM*; Tau fluor counter: -3%

How did COc1cccc(NC(=S)Nc2ccc(O)cc2)c1 do in these assays?
Gal4-VP16 FLuc: 7%; Tau ThT inhib: 18µM*; Tau fibril FP: inconclusive; RORg inh: -29%; Tau fluor counter: inconclusive

What do the screens show for `CCOC(=O)c1sc(NC(=O)Nc2ccc(Cl)cc2)cc1C`?
Gal4-VP16 FLuc: -5%[0.365 µM]; Tau ThT inhib: -15%; Tau fibril FP: inconclusive; RORg inh: inconclusive; Tau fluor counter: 3.2µM*[quencher]

What do the screens show for `CN(CC(=O)NCc1ccccc1)S(=O)(=O)c1ccc2[nH]c3c(c2c1)CCCC3`?
Tau ThT inhib: -5%; Tau fibril FP: inconclusive; Tau fluor counter: inconclusive

Results for Cc1ccc(C(NC(=O)C(C)C)c2cc([N+](=O)[O-])c3cccnc3c2O)cc1 (configuration not stated) ?
Gal4-VP16 FLuc: inconclusive; Tau ThT inhib: inconclusive; Tau fibril FP: 8%; RORg inh: 2.2µM*; Tau fluor counter: -16%

Results for O=C(NCC1CCCO1)c1ccc(C(=O)NCC2CCCO2)cc1 (configuration not stated) ?
Gal4-VP16 FLuc: 3%; Tau ThT inhib: -8%; Tau fibril FP: 15%; RORg inh: 6%; Tau fluor counter: 1%

What do the screens show for `CCNc1ncc2nc(-c3cccc(C#N)c3)c(=O)n(C)c2n1`?
Gal4-VP16 FLuc: 5%; RORg inh: 10%

What do the screens show for `CC(C)(C)c1ccc(-c2cc(C(=O)NNC(=O)Nc3ccccc3)c3ccccc3n2)cc1`?
Gal4-VP16 FLuc: inconclusive; Tau ThT inhib: -2%; Tau fibril FP: inconclusive; RORg inh: 1µM*; Tau fluor counter: inconclusive

How did O=C(CN1CCCc2ccccc21)N/N=C/c1c(O)ccc2ccccc12 do in these assays?
Gal4-VP16 FLuc: 0.79µM*; Tau ThT inhib: inconclusive; Tau fibril FP: 15%; RORg inh: 1.3µM*; Tau fluor counter: 14µM*[quencher]

What do the screens show for `CCC1(C)Cc2nc3[nH]c(=S)n(-c4ccccc4)c(=O)c3cc2CO1` (configuration not stated)?
Gal4-VP16 FLuc: inconclusive; Tau ThT inhib: 2%; Tau fibril FP: -7%; RORg inh: 2.8µM*; Tau fluor counter: 9%

How did COc1ccc(OC)c(NC(=O)Cn2c(=O)c3cccn3c3ccccc32)c1 do in these assays?
Tau ThT inhib: inconclusive; Tau fibril FP: 3.2µM*; Tau fluor counter: inconclusive

How did CCCC(C)c1nnc(NC(=O)c2cc(C(=O)OC)cc([N+](=O)[O-])c2)s1 (configuration not stated) do in these assays?
Gal4-VP16 FLuc: 16µM*; Tau ThT inhib: -12%; Tau fibril FP: 5%; RORg inh: 10µM*; Tau fluor counter: -19%

Results for COc1cc2c(cc1OC)C(/C=C/c1ccc(OC)c(OC)c1OC)=NCC2 ?
Gal4-VP16 FLuc: inconclusive; Tau ThT inhib: inconclusive; Tau fibril FP: -11%; RORg inh: -28%; Tau fluor counter: -16%

Results for Cc1ccc(C)c(NC(=O)Cn2c(=O)nc(-c3ccccc3)c3ccccc32)c1 ?
Tau ThT inhib: -8%; Tau fibril FP: 6%; Tau fluor counter: -1%

What do the screens show for `C=C(C)COc1ccc(-c2[nH]ncc2-c2ccc(OC)c(OC)c2)c(O)c1`?
Gal4-VP16 FLuc: 2.5µM*; Tau ThT inhib: -10%; Tau fibril FP: 8%; RORg inh: 1.8µM*; Tau fluor counter: 25µM*[quencher]
